Among the data in PubChem BioAssay AID1578 (Sanford-Burnham Center for Chemical Genomics, 2009) are inhibition values, retold here.

Hit rate of the full screen: of about 290,000 compounds, about 3,000 (1%) were called active. This is one part of a sample in which actives are shown more often than they occur. Cut-off read from the data, not from the text of the source: active = inhibition mostly above about 36% (no sharp cut-off); inactive = mostly below about 34%.

A short description of this assay: NOD1 signaling inhibitors, primary screen, cell-based, luminescence, uHTS (AID 1578).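 Note: HEK-293T reporter cells stimulated with the NOD1 agonist gamma-tri-DAP.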 The conditions noted are these: NOD1-driven NF-kB luciferase reporter cells, at 4 µM, active compounds read high.
With `COc1ccc(S(=O)(=O)NC(Cc2ccccc2)C(=O)O)cc1` (configuration not stated), the inhibition is -1.3% (inactive). Next, `N#C/C(=C\c1ccccc1[N+](=O)[O-])C(=O)NCc1ccccc1`: -5% (inactive); `O=C(/C=C/c1ccccc1)Nc1cccc(C(=O)O)c1`: 96.6% (active); `Cc1ccc(NC(=O)CN(C)C(=O)/C=C/c2cccc(F)c2)cc1`: -1.6% (inactive).

As to `Fc1ccc(Nc2nnc(C(F)(F)F)s2)cc1`, the inhibition is 3.4% (inactive). `O=C(O)CSCC(=O)NCc1csc2ccc(Cl)cc12`: the inhibition is 0.3% (inactive). With `COn1c(-c2ccccc2)nc2ccc(Cl)cc21`, the inhibition is -72.4% (inactive). Next, `CC(CC(=O)c1cccs1)CC(=O)c1cccs1`: -14.5% (inactive). Next, `Cc1c(C(=O)Nc2ccc3c(c2)OCCO3)sc2nc(-c3ccccc3)cn12`: 79.1% (active); `COc1cccc(NC(C)C(=O)N2CC(C)OC(C)C2)c1` (configuration not stated): -26.3% (inactive); `Brc1cccc(-c2nc3cccnc3nc2-c2cccc(Br)c2)c1`: 23.6% (inactive).

For `Cc1ccccc1NC(=O)c1ccc(NS(=O)(=O)c2cc(C(C)(C)C)cc(C)c2C)cc1`, the inhibition is -29.6% (inactive).

In the case of `C=CCOc1ccccc1C(=O)/C=C1/C(=O)Nc2ccccc21`, the inhibition was 37.3% (active). With `CC(C)(C)N1CC(COc2ccccc2)OC1=O` (configuration not stated) the figure was -21.9% (inactive); with `Cc1ccc(S(=O)(=O)Nc2ccccc2-c2ccccc2)cc1`, 18.4% (inactive). In the case of `C#Cc1ccc([C@H]2C=C(C(=O)N3CCN(Cc4ccc5c(c4)OCO5)CC3)O[C@@H](OCc3ccc(CO)cc3)C2)cc1`, the inhibition is 1.8% (inactive). With `O=C1CCCN1CCCNC(=S)Nc1ccc(Cl)cc1Cl` the figure was -41.9% (inactive). On to `CCCN(CC(=O)Nc1ccc(C(N)=O)cc1)CC(=O)Nc1ccc(F)c(F)c1F`, for which the inhibition is 38.1% (active). Next, `O=C(COC(=O)c1sc2cc(Cl)ccc2c1Cl)Nc1ncc(Cl)cc1Cl`: -10.9% (inactive). Next, `COc1ccc(/C=N\NC(=O)c2ccccc2)cc1COc1ccc(F)cc1`: 39.2% (inactive); `CCN(C(=O)COC(=O)c1cccnc1Nc1ccccc1F)C1CCS(=O)(=O)C1` (configuration not stated): -22.9% (inactive); `Fc1ccc(/C=N/NC(=S)Nc2ccc(Cl)cc2Cl)cc1`: 8.9% (inactive). Regarding `CC(C)(C)C(=O)NC(=S)Nc1sc2c(c1C#N)CCCCC2`, the inhibition is -10.7% (inactive). With `CCOc1ccc2c(c1)C(C)=CC(C)(C)N2S(=O)(=O)c1ccc(NC(C)=O)cc1` the figure was 74.1% (active); with `OC1CCCN(CC(O)c2ccccc2)C1` (configuration not stated), -32.3% (inactive); with `NC(=S)NN=C1c2cc(S(=O)(=O)N3CCOCC3)ccc2-c2ccc(S(=O)(=O)N3CCOCC3)cc21`, -20.4% (inactive).

Take `COc1ccc(-c2nc(CN3CCN(c4cc(C)nc(C)c4)CC3)c(C)o2)c2ccccc12`: the inhibition is -23.4% (inactive). Next, `CC(CN1CCOCC1)OC(=O)c1ccc(Br)cc1` (configuration not stated): -14.8% (inactive); `O=C(O)c1ccc(N2CCCCS2(=O)=O)cc1`: -12.1% (inactive); `CN=c1scc(-c2cccs2)n1/N=C/c1ccccc1O`: 107% (active).

Take `Cc1ccc2c(Cl)cc(Cl)c(OCC(=O)NC(C)(C)C)c2n1`: the inhibition was -11.5% (inactive). Next, `O=C(Cn1c(=O)oc2cc(S(=O)(=O)N3CCCC3)ccc21)Nc1cccc(C(F)(F)F)c1`: 58% (active); `O=C(c1ccc(F)cc1)N1CCN(C2=NS(=O)(=O)c3ccccc32)CC1`: -41.6% (inactive). With `O=C1CCCCC(=O)N(c2ccccc2)c2ccccc21` the figure was 7.2% (inactive). Next, `CCSC1=N/C(=C\c2ccccc2)C(=O)N1c1ccc(OC)cc1`: 30.2% (inactive).

Take `Cc1oc(-c2ccc(Cl)cc2)nc1CN1CCC(C(=O)NCCCN2CCCC2=O)CC1`: the inhibition is 17.3% (inactive). With `N#Cc1c(Nc2ccccc2)sc(C(=O)c2ccc(F)cc2)c1N` the figure was 5.2% (inactive); with `NNc1nc(-c2ccccc2)cc(-c2ccccc2O)n1`, 3.5% (inactive). As to `CCOc1ccc2c(c1)OC(c1ccccc1)(C(F)(F)F)NC2=O` (configuration not stated), the inhibition is -42.1% (inactive). In the case of `CCN(CC)CCNC1=CC(=O)OC12CCCCC2`, the inhibition is -19.3% (inactive). With `C#CC(=O)N(c1cccc(OC)c1)C(C(=O)NC1CCCC1)c1cccs1` (configuration not stated) the figure was 22.1% (inactive); with `CCOC(=O)C(=CNc1cc(C(F)(F)F)ccc1N1CCOCC1)C(=O)OCC`, 4% (inactive); with `O=C(NCc1ccccc1)C(=O)Nc1cccc(C(=O)O)c1`, 39.8% (active). Next, `Cc1cccnc1NC(=O)c1cccc(S(=O)(=O)N2CCCc3ccccc32)c1`: -13% (inactive); `CCOC(=O)c1c(C)oc2c1C(=O)c1ccccc1C2=O`: -38.5% (inactive). For the compound `COc1cccc(NC(=O)c2ccc(NC(=O)C(C)(C)C)cc2)c1`, the inhibition is -63% (inactive). With `Cc1ccc(CN2CCSc3ccc(C(=O)N4CCN(c5ncccn5)CC4)cc32)cc1` the figure was 34.2% (active). Next, `COc1ccc(-n2c(-c3ccc(Br)cc3)c[n+]3c2CCc2ccccc2-3)cc1`: 13.3% (inactive); `O=C(Nc1ccccc1NC(=O)c1ccc(F)cc1)c1ccc(F)cc1`: 5.1% (inactive). Take `Cc1cccc(C)c1Nc1nnc(SCc2nc3ccccc3s2)s1`: the inhibition was -39.5% (inactive).

For the compound `CCOc1ccc(N(CC(=O)O)S(=O)(=O)c2ccc(F)cc2)cc1`, the inhibition is 22.2% (inactive). With `Cn1c(N)c(C(=O)Nc2c(Cl)cccc2Cl)sc1=S` the figure was -11.3% (inactive); with `O=S(=O)(O)c1nc2ccccc2n1Cc1ccccc1`, 82.8% (active); with `CN(C)c1oc(/C=C/c2cccs2)nc1S(=O)(=O)c1ccccc1`, 32.1% (inactive). Next, `COC(=O)c1ccsc1NC(=O)CCc1ccccc1`: -59.2% (inactive); `CCC(=O)Nc1sc2c(c1C(N)=O)CCC2`: 0.4% (inactive).

Consider `CCn1nc(C)c(NC(=O)/C=C/c2cnn(C)c2C)c1C`, for which the inhibition is 11% (inactive). As to `CC(=O)N1c2ccccc2C2(C)C(C1(C)C)C2(Cl)Cl` (configuration not stated), the inhibition was 60.4% (active).

`CCN(CC(=O)Nc1ccccc1Br)C1CCCCC1`: the inhibition is -38.4% (inactive). Next, `O=C(Nc1cccc(O)c1)c1ccc([N+](=O)[O-])cc1Cl`: -22.7% (inactive); `O=c1c(Cl)c(N2CCOCC2)cnn1-c1nc2ccccc2[nH]1`: -19.5% (inactive); `CC(=O)Nc1cc(ON=C(C)C)cc([N+](=O)[O-])c1`: -34.9% (inactive). With `CN1CCN(CC2(O)CCN(S(=O)(=O)c3ccc(Cl)cc3)CC2)CC1` the figure was -21.7% (inactive); with `CCC(=O)/C=C1/Sc2ccc(OC)cc2N1CC`, 22.6% (inactive); with `COC(=O)c1nn(-c2ccc3c(c2)OCO3)cc1O`, -11.8% (inactive).

`CCCc1cc(-c2[nH]ncc2-c2ccc3c(c2)OCCCO3)c(O)cc1O`: the inhibition is 17.6% (inactive). With `O=C(Nc1cccc(Cn2cccn2)c1)c1cc2c(s1)CCCC2` the figure was 34.5% (active); with `COc1ccc(-c2oc(NC(=O)c3ccc(C)cc3)c(C#N)c2-c2ccc(OC)cc2)cc1`, -18.9% (inactive); with `CCOC(=O)C(C)NC(=O)c1cn(-c2ccc(OC)cc2)c(=O)c2ccccc12` (configuration not stated), 1.9% (inactive). Take `COc1ccc(/C=C2\SC(=S)N(CCC(=O)N3CCCCC3)C2=O)cc1`: the inhibition was 13.7% (inactive). As to `CC1CC(=O)C2=C(C1)Nc1ccccc1N=C2` (configuration not stated), the inhibition was 11.1% (inactive).

`Nc1ncc(-c2ccccc2)c(-c2ccc(OCc3ccccc3)cc2O)n1`: the inhibition was 2.3% (inactive). With `Cc1ccc(Nc2nc(N)nc(CSC(=S)N3CCOCC3)n2)c(C)c1` the figure was -10% (inactive); with `C=CCn1c(COc2ccccc2-c2ccccc2)nnc1SCC(=O)NC(=O)NCc1ccco1`, -0.2% (inactive); with `CCOC(=O)C1=C(CCl)NC(=O)NC1c1ccc2c(c1)OCO2` (configuration not stated), 72.5% (active). Next, `Cc1nn(CC(=O)N2CCC(C(N)=O)CC2)c(=O)c2nn(-c3ccccc3)c(C)c12`: -5.3% (inactive). Consider `O=S(=O)(/N=C(\Sc1ccc(Cl)cc1)c1ccccc1)c1ccccc1`, for which the inhibition was 3.3% (inactive). Next, `C=CCOc1ccccc1CNCc1ccc(F)cc1`: -24% (inactive); `CC(NC(=O)c1ccccc1Cl)C1CC2CCC1C2` (configuration not stated): -16.6% (inactive).

Take `CCCCN1C=CC(=C2N=c3cccc([N+](=O)[O-])c3=N2)C=C1`: the inhibition is 35.9% (inactive).

In the case of `O=C(O)c1ccc(NC(=O)c2cccc(N3C(=O)C4C5CCC(C5)C4C3=O)c2)cc1` (configuration not stated), the inhibition was -29.6% (inactive).

On to `O=C(CN1CCN(S(=O)(=O)c2ccc(Cl)cc2)CC1)c1ccc(O)c(O)c1`, for which the inhibition is -30.9% (inactive). On to `COc1cc(C2NC(=O)NC(C)=C2C(C)=O)cc(OC)c1OC` (configuration not stated), for which the inhibition was 54.9% (active). For the compound `CC(=O)c1sc(N/N=C\c2cccc(Br)c2)nc1C`, the inhibition is 3.9% (inactive). Turning to `Cn1ncc(Cl)c1C(=O)N/N=C/c1cccc(OC2CSC2)c1`, the inhibition is -1.4% (inactive). Turning to `CNc1ccccc1C(=O)OC(C)C(=O)Nc1ccc(Cl)cn1` (configuration not stated), the inhibition was 54.3% (active). Next, `CCOC(=O)COc1ccc2c(C)cc(=O)oc2c1C(=O)c1ccccc1`: 5.9% (inactive); `O=C(CNC(=O)c1cccc(OC(F)F)c1)OCc1cc(=O)n2cc(Br)ccc2n1`: 4.7% (inactive). With `CCOC(=O)CN1C(=O)S/C(=C/c2ccco2)C1=O` the figure was -37.3% (inactive); with `Cc1ccc(/C=C2/Sc3ccccc3N(CC(=O)NCC3CCCO3)C2=O)cc1` (configuration not stated), -4.1% (inactive). Next, `CN(CC(=O)N1CCN(c2ccc(F)cc2)CC1)S(=O)(=O)c1ccc2c(c1)c(=O)n(C)c(=O)n2C`: -11.7% (inactive); `Cc1nc2sc(C(c3ccc(F)cc3)N3CCOCC3)c(O)n2n1` (configuration not stated): 0.4% (inactive).

For the compound `CCCCn1c(CCC(=O)O)nc2c1c(=O)[nH]c(=O)n2CCC`, the inhibition was -15.7% (inactive).

As for `CCN(CC)CCCN1C=C2C(=O)C(C)(OC(=O)C3CCCC3)C(=O)C=C2C=C1c1ccsc1` (configuration not stated), the inhibition is -2% (inactive).

Regarding `CCOc1ccc(-c2ccc(SCC)nn2)cc1`, the inhibition was -47.8% (inactive).

With `CCN(C(=O)CSc1nc2cc(C(=O)OC)ccc2c(=O)n1Cc1ccco1)c1cccc(C)c1`, the inhibition was 74% (active).

Regarding `Cc1c(CCC(C)C)c(=O)n2c([nH]c3ccccc32)c1C#N`, the inhibition was 91.2% (active).
